D2 PAM-1 – D2 dopamine receptor (human) potentiation. AID 485347. actives 0.34% (n = 340,000). potentiation, % at 10 µM. P14416. HEK293 T-REx D2, calcium flux, EC20 dopamine potentiation;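 active = potentiation over 3 SD above the plate norm, cut at about 30% in these data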; note: 0% is about no effect
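Tetracycline-induced HEK293 T-REx cells force-coupled to calcium signalling expressed D2; compounds were pin-added after a 10 s baseline, read kinetically 180 s, then an EC20 dopamine challenge followed with a further 180 s calcium read.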
D2 PAM-2 – positive allosteric modulators of human D2 dopamine receptor. DiscoveRx D2 beta-arrestin cells, luminescence, 90 min; 100% = 57 uM dopamine signal. potentiation, % (concentration not given with the values). P14416. AID 624464. actives 0.23% (n = 360,000); in the data active = potentiation above about 50%; inconclusive = mostly about 30% to 49%
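D2 cells co-treated with compound plus 50 nM dopamine (EC20) for 90 min at 37 deg C to detect potentiation. Beta-arrestin recruitment was read as enzyme-fragment luminescence after 1 h at ambient temperature. Full response was set by 57 uM dopamine.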
D2 ag-1 – human D2 receptor agonism in beta-arrestin assay; P14416; DiscoveRx PathHunter D2 beta-arrestin, luminescence, 90 min; 100% = 57 uM dopamine signal; activation, % (no concentration beside the values); AID 624465; actives 0.084% (n = 360,000); in the data active = activation above about 40%; inconclusive = between about 15% and that limit
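DiscoveRx PathHunter D2 beta-arrestin cells (2,100/well) attached overnight, then compound-stimulated 90 min at 37 C in HBSS/10 mM HEPES/0.1% Tween-20 buffer; beta-galactosidase complementation read by luminescence after 1 h at ambient temperature. Dopamine 57 uM final (EC100) as control.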
D2 antag – antagonizes the human D2 dopamine receptor; AID 485344; HEK293 TREx D2 cells, calcium flux, dopamine EC80; P14416; inhibition, % at 10 µM; actives 2% (n = 340,000); in the data active = inhibition above about 30%; inactive = below that, where a call was filed; note: 0% is about no effect
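Antagonism is scored as inhibition of an EC80 dopamine-evoked calcium signal in a force-coupled, tetracycline-inducible HEK293 T-REx D2 line, with compound present 180 s before agonist.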
D2 ag-2 – activates the human D2 dopamine receptor; P14416; HEK293 T-REx D2 cells, calcium flux agonist mode; activation, % at 2 µM; actives 0.53% (n = 340,000);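 active = activation over 3 SD above normal in the single-dose calcium agonist read, cut at about 30% in these data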; note: 0% is about no effect
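Agonism scored from kinetic calcium signal (1 read/sec, 180 s) following compound pin transfer, after a 10 s baseline. Cells: HEK293 Trex line expressing inducible D2 receptor coupled to calcium, dye-loaded after overnight culture at 30 C.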
D3 arrestin ag – D3 receptor agonism confirmed, beta-arrestin readout; actives 4% (n = 2,300); Potency, µM (doses to about 76.9 µM), inactives show at the highest dose activation, most hits filed as activators; DiscoveRx D3 beta-arrestin cells, luminescence, 90 min; shares compounds with D2 ag-2;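 note: potency is the fitted concentration of half-maximal effect; 100% = dopamine control response; nearly all actives have a fitted effect of over 70% in size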
Target sequence (P35462 whole entry, looked up): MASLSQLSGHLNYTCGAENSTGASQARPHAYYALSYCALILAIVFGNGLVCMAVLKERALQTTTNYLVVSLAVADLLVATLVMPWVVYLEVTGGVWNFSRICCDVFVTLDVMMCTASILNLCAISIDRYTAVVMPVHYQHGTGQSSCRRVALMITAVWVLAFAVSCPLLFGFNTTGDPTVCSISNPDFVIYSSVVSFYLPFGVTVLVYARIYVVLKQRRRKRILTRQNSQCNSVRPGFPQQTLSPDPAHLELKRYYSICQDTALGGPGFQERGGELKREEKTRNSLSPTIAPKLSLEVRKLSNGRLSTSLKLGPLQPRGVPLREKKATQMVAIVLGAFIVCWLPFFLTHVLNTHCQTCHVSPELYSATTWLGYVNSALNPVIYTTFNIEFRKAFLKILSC
D2 ag-3 – D2 receptor agonism, beta-arrestin counterscreen; shares compounds with D2 ag-2; DiscoveRx PathHunter D2 beta-arrestin, luminescence, 90 min; response scale: percent relative to full dopamine signal; Potency, µM (top dose mostly 76.9 µM), without a hit: at the top dose activation, actives largely listed as activators; actives 5.9% (n = 2,300); AID 720507; note: potency is the fitted concentration of half-maximal effect; % of control where 0% means no effect; nearly all actives have a fitted effect of over 70% in size
* = called active by the depositor; ? = inconclusive; · = no result shown. Most compounds without a hit are left out; they make up all but 2.4% or so of the library. Unless noted, calls come from the whole dose curve; as a rule, active = well fitted activation curve with a large enough effect; inconclusive = small, poorly fitted or top-dose-only effect; inactive = flat fitted curve, though single readings scatter.

SMILES	D2 PAM-1	D2 PAM-2	D2 ag-1	D2 antag	D2 ag-2	D3 arrestin ag	D2 ag-3
COCCn1c(=S)[nH]c2cc(C(=O)NCCCN3CCOCC3)ccc2c1=O	12	-5	-1	-6	1	·	·
COc1cccc(C(=O)NC2CCCC2)c1	0	-9	6	-1	0	·	·
Cc1ccccc1C(=O)NC1CCN(C(=O)NC2CCCCC2)CC1	0	-2	9	-7	-1	·	·
COc1cc2c(cc1OC)CN(Cc1cccs1)CC2	-26	-20	-5	-3	1	·	·
Cc1ccc(C)n1CCN1CCN(C(=O)c2ccco2)CC1	7	-29	6	3	25	4%	9%
COc1ccc(S(=O)(=O)NCC(c2ccco2)S(=O)(=O)c2cccs2)cc1F (stereo not given)	-1	·	·	·	3	·	·
CN(CCOc1ccc(Cl)cc1)Cc1cccc(S(=O)(=O)N(C)C)c1	-37	-8	13	48*	70*	7.1µM*	?
CCOC(=O)c1c(C)[nH]c(C)c1S(=O)(=O)N(C)CC(=O)Nc1ccc(C)cc1C	-3	·	·	·	0	·	·
Cc1ccc(-c2n[nH]c3c2C(c2cccs2)N(c2ccc(Cl)cc2)C3=O)cc1 (stereo not given)	-9	·	·	·	1	·	·
CCOC(=O)N1CCN(Cc2ccc3c(c2)OCO3)CC1	-31	?	53*	81*	86*	13%	5µM*
CC(=O)c1ccc(NC(=O)CNC2CCCCC2)cc1	-3	-7	-3	9	1	·	·
CCOC(=O)c1cc(-c2ccc(OC)cc2)n(CCC(=O)NC2CCCCC2)c1C	-9	·	·	·	1	·	·
Cc1cc(NC(=O)CSc2nnc(-c3ccccc3)o2)no1	·	-3	1	·	·	·	·
O=C(CN1CCN(c2ccccc2)CC1)Nc1ccc(OCc2ccccc2)cc1	-14	-19	12	55*	44*	?	18%
CN(Cc1ccccc1)C(=O)c1ccc(NC(=O)Cc2ccc(NC(=O)C3CCN(C(=O)C4CCC4)CC3)cc2)cc1	·	·	-1	·	·	·	·
CC(=O)Oc1ccc(N2C(=O)CCC2=O)cc1	-2	1	-4	0	0	·	·
O=C(CN1C(=O)c2cccnc2Oc2ccc(Cl)cc21)NCCCN1CCCCC1	-6	·	·	·	0	·	·
Cc1ccc(C(=O)NC2CC3CCC(C2)N3Cc2ccco2)cc1 (stereo not given)	-26	-36	-3	21	0	·	·
CSc1ccccc1NC(=O)C1C2CCC(C2)C1C(=O)O (stereo not given)	-3	-5	-4	-3	27	-11%	-4%
COCC(C)NC(=O)CSc1nnc(-c2cccc(S(=O)(=O)N3CCCCC3)c2)o1 (stereo not given)	3	-2	-4	-12	2	·	·
O=Cc1c(N2CCCCC2)nc2ccccn2c1=O	7	7	3	-12	0	·	·
CCOc1ccccc1C(=O)NC1CC2CCCC(C1)N2C1CC1 (stereo not given)	-24	-31	-6	7	-1	·	·
CC(=O)Nc1ccc(/C=N/NC(=O)CCN2CCN(c3ccccc3)CC2)cc1	-20	3	9	51*	79*	?	27%
CN(C)CCNc1oc(-c2ccc(COc3ccc(Cl)cc3)o2)nc1C#N	-1	·	·	·	·	·	·
CCOc1ccc2nc(Cl)c(C3CC(c4ccc(C)cc4)=NN3C(=O)CCCC(=O)O)cc2c1 (stereo not given)	7	·	·	·	1	·	·
SMILES	D2 PAM-1	D2 PAM-2	D2 ag-1	D2 antag	D2 ag-2	D3 arrestin ag	D2 ag-3
CCOc1cc(-c2c(C)c(CC)nc(N)c2C#N)ccc1O	-11	4	?	5	24	3%	?
O=C1NC(c2cccs2)Nc2ccccc21 (stereo not given)	7	-23	-3	1	-2	·	·
CC(=O)Nc1ccc(/C=N/N2C(=O)NC(C)(c3ccc(OC(F)F)cc3)C2=O)cc1 (stereo not given)	-14	-14	-2	47*	37*	-8%	-4%
Cn1nc(C(F)(F)F)c(-c2ccc(F)cc2)c1NC(=O)c1ccco1	-3	-3	1	-6	0	1%	2%
O=C(CCc1nc2ccccc2c(=O)[nH]1)Nc1ccc(Cl)c(Cl)c1	-23	15	?	54*	70*	?	?
CCOc1ccc(NC(=O)Cn2nnc(C(=O)NCCc3ccc(OC)c(OC)c3)c2N)cc1	6	18	-2	5	-1	·	·
CC(=O)c1cccc(NC(=O)C(C)OC(=O)CCn2c(C)csc2=O)c1 (stereo not given)	0	-7	-2	-11	0	-6%	-3%
CCCNC(=O)C1=CC(c2ccc3c(c2)OCO3)=NS(=O)(=O)N1C	5	·	·	·	2	·	·
Cc1cc(C2=NNC(=NCCc3ccccc3)SC2)c(C)n1CC1CCCO1 (stereo not given)	-20	-17	4	22	22	-11%	-1%
COc1ccccc1NC(=O)CN1C(=O)CC(c2ccc(C)c(C)c2)=Nc2ccccc21	10	·	·	·	0	·	·
CN(C)/C=C1\Oc2ccc3ccccc3c2C1=O	7	-3	2	-5	-3	·	·
CC[C@H](C)[C@H](NC(=O)CNC(=O)COc1cc2c(c3oc(=O)cc(C)c13)CCC(C)(C)O2)C(=O)O	-14	1	2	-21	0	·	·
O=C(CCCCCn1c(=S)[nH]c2ccc(N3CCOCC3)cc2c1=O)NCc1ccccc1	-1	0	-8	17	-1	·	·
O=C(Nc1ccccc1C(F)(F)F)N1CCC2(CC1)Oc1ccccc1C(=O)N2Cc1ccccc1F	7	·	·	·	·	·	·
Cc1cc(CN2CCN(CC(=O)Nc3cc(Cl)ccc3-n3cncn3)CC2)no1	-22	7	2	4	41*	-6%	0%
COc1ccc(C(=O)Nc2cc(S(=O)(=O)c3ccc(Cl)cc3)c(O)c(C)c2C)cc1	25	·	·	·	0	·	·
CCCNC(=O)c1ccc2c(=O)c(O)c(-c3ccc(F)cc3)[nH]c2c1	·	1	2	·	·	·	·
CC1CC(C)CN(CCOc2cccc(Cl)c2Cl)C1 (stereo not given)	-27	16	41*	86*	88*	?	?

Compound activity (PubChem BioAssay)
